# Assay results from PubChem BioAssay (NCI).
# The panel holds about 83,000 compounds, 20% with a hit somewhere; the sample as a whole holds those more often.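 Cells were grown in 96-well plates and exposed to the test compound at a single concentration for 48 hours; results are reported as percent growth, with values below 10 considered active.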 Unmarked numbers belong to inactive results. The source made the active and inactive calls.
# Test system: MALME-3M melanoma
# Experiment: NCI-60 one-dose screen, 48 h (100 = growth as untreated, 0 = no growth, -100 = all killed)
# Settings: 10 µM unless noted
row,SMILES,growth
1,CN(C[C@H]1Cc2c(cccc2N2CCN(c3ncccn3)CC2)CN1)[C@H]1CCCc2cccnc21,82.7%
2,COc1ccc(-c2cnoc2-c2ccc(OC)cc2O)cc1,41.1%
3,COc1ccc(/C=N\NC(=O)CN2CCN(c3cc4c(cc3F)c(=O)c(C(=O)N/N=C/c3ccc(OC)c(OC)c3)cn4C3CC3)CC2)cc1OC,-71.9% (active)
4,C1=Cc2ccccc2N(c2nnc(-c3ccccc3)o2)c2ccccc21,109%
5,COc1ccc(-c2nc3sc(-c4cc(OC)c(OC)c(OC)c4)nn3c2/C=C2/C(=O)Nc3ccc(F)cc32)cc1,-48.3% (active)
6,O=C(Oc1ccccc1[N+](=O)[O-])C1CCCN1C(=O)OCc1ccccc1 (stereo not drawn),112%
7,CC(C)(C)OC(=O)NC(CSCc1ccccc1)C(=O)ON1C(=O)CCC1=O (stereo not drawn),101%
8,O=S(=O)(NCCCNc1nccc(-n2ccc3cccnc32)n1)c1ccc(Br)cc1,118%
9,COc1ccc(/C=C2\Oc3cc(OCCCN4CCCC4)ccc3C2=O)cc1,108%
10,Cc1csc(NC(c2ccc(Br)cc2)c2c(C)nc3ccccn23)n1 (stereo not drawn),88.4%
11,Cn1c(=O)cc(NC(=O)CN2CCN(c3cc4c(cc3F)c(=O)c(C(=O)O)cn4C3CC3)CC2)[nH]c1=O,104%
12,CC(C)(C)n1cc(-c2ccnc(NCCNS(=O)(=O)c3ccc(F)cc3)c2)c(-c2cccc(O)c2)n1,53.5%
13,CC(C)(C)n1cc(-c2ccnc(NCCNS(=O)(=O)c3ccc(Cl)cc3)c2)c(-c2cccc(O)c2)n1,64.4%
14,O=C1Nc2ccc3c(c2/C1=C\c1cc2c(cc1Br)OCO2)OCO3,-5.38% (active)
15,Cc1ccc(N2CCN(C(C)C(N)=O)CC2)cc1 (stereo not drawn),107%
16,COc1cc(NC(N)=NCCC(C)(C)Oc2ccc(C(F)(F)F)cc2)ncc1C#N,-81.2% (active)
17,CCc1ccc(-c2ccc(=O)n(-c3ccc(S(N)(=O)=O)cc3)n2)cc1,35.6%
18,CC[N+](CC)=c1cc2oc3cc(N(C)C)ccc3nc-2cc1C,-25.5% (active)
19,COc1cccc(-c2nc3sccn3c2-c2ccnc(NCCCNS(=O)(=O)c3ccc(F)cc3)c2)c1,39.6%
20,N[C@H]1CN(C(=O)c2cc3cc(Br)c(F)c(F)c3[nH]2)C[C@@H]1O,101%

row,SMILES,growth
1,O=C(N/N=C/C=C\c1ccccc1)C(=O)N/N=C/C=C/c1ccccc1,117%
2,O=C(O)COc1ccc(-c2cssc2=S)cc1,97%
3,CCOC(=O)c1c(NS(=O)(=O)c2ccc(C)cc2)sc2c1CCC1(C2)OCCO1,114%
4,Cc1nc2ncccc2nc1Nc1ccc(S(=O)(=O)Nc2ccccn2)cc1,107%
5,Fc1ccc(Nc2ncnc3ccc(-c4cnc5[nH]ccc5c4)cc23)cc1Cl,2.95% (active)
6,COc1ccc(C2C(C#N)=C(N)Oc3c2ccc2ccccc32)cc1 (stereo not drawn),47.9%
7,COc1ccc(C(=O)N2NC(=O)/C(=C/c3cn(-c4ccccc4)nc3-c3ccccc3)N=C2c2ccccc2)cc1,105%
8,C=C1C(=O)O[C@H]2[C@H]1CC/C(Cn1cc(CNC(=O)Cc3cn(C(=O)c4ccc(Cl)cc4)c4ccc(OC)cc34)nn1)=C\CC[C@@]1(C)O[C@@H]21,-76.1% (active)
9,CCCCC(CC)OC(=O)C(Br)CC (stereo not drawn),99.9%
10,O=C1/C(=C/c2ccccc2)Oc2ccc(O)c(I)c21,101%
11,COC(=O)c1cc2cc(-c3ccc(OC)cc3)cnc2[nH]1,56.3%
12,c1coc(CNc2ccnc(Nc3ccc(OCCN4CCCCC4)cc3)n2)c1,110%
13,COc1ccc2[nH]c(C(=O)OCc3ccc4c(Cl)cc(Cl)c(O)c4n3)cc2c1,-79.9% (active)
14,CCOC(=O)C1CCNC(=O)C1=O (stereo not drawn),126%
15,O=C(O)C1CCCCN1c1nc(Cl)nc(Cl)n1 (stereo not drawn),108%
16,C=C1CCC2C(C)(CO)C(O)CCC2(C)C1CC(NCc1ccccc1)C1=CCOC1=O (stereo not drawn),100%
17,CCCCCCCCCCCC(=O)NCCC[N+](C)(C)CC(=O)[O-],108%
18,CN(CCCCCl)P(=O)(OCc1ccc([N+](=O)[O-])o1)C(F)(F)C[C@H](NC(=O)CNC(=O)c1ccc(N=[N+]=[N-])cc1)C(=O)NCCc1ccc(O)cc1 (stereo partly drawn),79.6%
19,NC(N)=Nc1nc2ccccc2o1,119%

# Test system: MDA-MB-231 breast
# Experiment: as above
# Settings: 10 µM unless noted
row,SMILES,growth
1,CN(C[C@H]1Cc2c(cccc2N2CCN(c3ncccn3)CC2)CN1)[C@H]1CCCc2cccnc21,52.9%
2,COc1ccc(-c2cnoc2-c2ccc(OC)cc2O)cc1,45.8%
3,COc1ccc(/C=N\NC(=O)CN2CCN(c3cc4c(cc3F)c(=O)c(C(=O)N/N=C/c3ccc(OC)c(OC)c3)cn4C3CC3)CC2)cc1OC,-22.9% (active)
4,C1=Cc2ccccc2N(c2nnc(-c3ccccc3)o2)c2ccccc21,85.5%
5,COc1ccc(-c2nc3sc(-c4cc(OC)c(OC)c(OC)c4)nn3c2/C=C2/C(=O)Nc3ccc(F)cc32)cc1,-31% (active)
6,O=C(Oc1ccccc1[N+](=O)[O-])C1CCCN1C(=O)OCc1ccccc1 (stereo not drawn),103%
7,CC(C)(C)OC(=O)NC(CSCc1ccccc1)C(=O)ON1C(=O)CCC1=O (stereo not drawn),111%
8,O=S(=O)(NCCCNc1nccc(-n2ccc3cccnc32)n1)c1ccc(Br)cc1,104%
9,COc1ccc(/C=C2\Oc3cc(OCCCN4CCCC4)ccc3C2=O)cc1,93.8%
10,Cc1csc(NC(c2ccc(Br)cc2)c2c(C)nc3ccccn23)n1 (stereo not drawn),84%
11,Cn1c(=O)cc(NC(=O)CN2CCN(c3cc4c(cc3F)c(=O)c(C(=O)O)cn4C3CC3)CC2)[nH]c1=O,98.5%
12,CC(C)(C)n1cc(-c2ccnc(NCCNS(=O)(=O)c3ccc(F)cc3)c2)c(-c2cccc(O)c2)n1,41%
13,CC(C)(C)n1cc(-c2ccnc(NCCNS(=O)(=O)c3ccc(Cl)cc3)c2)c(-c2cccc(O)c2)n1,56.6%
14,O=C1Nc2ccc3c(c2/C1=C\c1cc2c(cc1Br)OCO2)OCO3,24.5%
15,Cc1ccc(N2CCN(C(C)C(N)=O)CC2)cc1 (stereo not drawn),102%
16,COc1cc(NC(N)=NCCC(C)(C)Oc2ccc(C(F)(F)F)cc2)ncc1C#N,-54.4% (active)
17,CCc1ccc(-c2ccc(=O)n(-c3ccc(S(N)(=O)=O)cc3)n2)cc1,66.8%
18,CC[N+](CC)=c1cc2oc3cc(N(C)C)ccc3nc-2cc1C,8.42% (active)
19,COc1cccc(-c2nc3sccn3c2-c2ccnc(NCCCNS(=O)(=O)c3ccc(F)cc3)c2)c1,57.4%
20,N[C@H]1CN(C(=O)c2cc3cc(Br)c(F)c(F)c3[nH]2)C[C@@H]1O,92%

row,SMILES,growth
1,O=C(N/N=C/C=C\c1ccccc1)C(=O)N/N=C/C=C/c1ccccc1,111%
2,O=C(O)COc1ccc(-c2cssc2=S)cc1,110%
3,CCOC(=O)c1c(NS(=O)(=O)c2ccc(C)cc2)sc2c1CCC1(C2)OCCO1,99.7%
4,Cc1nc2ncccc2nc1Nc1ccc(S(=O)(=O)Nc2ccccn2)cc1,89.1%
5,Fc1ccc(Nc2ncnc3ccc(-c4cnc5[nH]ccc5c4)cc23)cc1Cl,-16.9% (active)
6,COc1ccc(C2C(C#N)=C(N)Oc3c2ccc2ccccc32)cc1 (stereo not drawn),31.2%
7,COc1ccc(C(=O)N2NC(=O)/C(=C/c3cn(-c4ccccc4)nc3-c3ccccc3)N=C2c2ccccc2)cc1,93.8%
8,C=C1C(=O)O[C@H]2[C@H]1CC/C(Cn1cc(CNC(=O)Cc3cn(C(=O)c4ccc(Cl)cc4)c4ccc(OC)cc34)nn1)=C\CC[C@@]1(C)O[C@@H]21,-24.1% (active)
9,CCCCC(CC)OC(=O)C(Br)CC (stereo not drawn),112%
10,O=C1/C(=C/c2ccccc2)Oc2ccc(O)c(I)c21,81%
11,COC(=O)c1cc2cc(-c3ccc(OC)cc3)cnc2[nH]1,57.1%
12,c1coc(CNc2ccnc(Nc3ccc(OCCN4CCCCC4)cc3)n2)c1,82.6%
13,COc1ccc2[nH]c(C(=O)OCc3ccc4c(Cl)cc(Cl)c(O)c4n3)cc2c1,-75.9% (active)
14,CCOC(=O)C1CCNC(=O)C1=O (stereo not drawn),106%
15,O=C(O)C1CCCCN1c1nc(Cl)nc(Cl)n1 (stereo not drawn),110%
16,C=C1CCC2C(C)(CO)C(O)CCC2(C)C1CC(NCc1ccccc1)C1=CCOC1=O (stereo not drawn),99.6%
17,CCCCCCCCCCCC(=O)NCCC[N+](C)(C)CC(=O)[O-],90.5%
18,CN(CCCCCl)P(=O)(OCc1ccc([N+](=O)[O-])o1)C(F)(F)C[C@H](NC(=O)CNC(=O)c1ccc(N=[N+]=[N-])cc1)C(=O)NCCc1ccc(O)cc1 (stereo partly drawn),108%
19,NC(N)=Nc1nc2ccccc2o1,103%
